For 22 molecules, binding signal results are on record in paper PMC12136788.

B1: chr5:31803264:31803265:+_ENSMUSG00000064037_ENSMUST00000076949|mus_mus|FALSE|FALSE (ssRNA)
RNA: GGGAGUUCUACAGUCCGACGAUCUGGAAAUGAGGAAGCCAGGGCCUCAGUGAUGAUUGUCCCUGAAGCUGACCAGGUAAAUACUUCAAUCUGUCCAGGUGUGUCAAUCAAGACAUAUCUGAAUGUGUUCUGGGCCUUCUCAAUCAACAGAGGAUUGAGCAUCA
B2: 64960267_64960387_5255_CDS_ENSG00000171988_ENST00000542921|human|control|control (ssRNA)
RNA: GGGAGUUCUACAGUCCGACGAUCUGAGUGAGCUGGUUCUUCUCCUUUUUUACUGCGAAUAAGUCUACAUUCUCGACACUUUUGUAAAUUAGGCCCUAUCUCACAGCAGGAGUCAUCCUGUAAAAAGGAUUCCCCAGUUUGCUUCAACAGAGGAUUGAGCAUCA
B3: chr4:76721835:76721836:+_ENSG00000138768_ENST00000264904|hu_mus|hu_hu_hu_mus_True|98_108 (ssRNA)
RNA: GGGAGUUCUACAGUCCGACGAUCGUUGGCUGGGGUUUCUGAGAUGCCUCUGGAAUAUAACUCAUGUUUGCUAAUAAAUCCUAGUUUCUCUAUGAAAUUCUCUUUGCCAAUCCUCUUCUCUAUUAGUUGCUUUAGUUUCUCUUUCAACAGAGGAUUGAGCAUCA
B4: chr1:241675328:241675329:-_ENSG00000091483_ENST00000366560|hu_hu|FALSE|FALSE (ssRNA)
RNA: GGGAGUUCUACAGUCCGACGAUCGCUUUUAUUAACAUGAUCGUUGGGAUGCACAGGUAUCUUGCUGCCAAGUUCACCUCCUAACAUUUCAAUUGCUCUAUUGCUAAUGACUUCAUUUACAUUCAUAUUUGUCUGAGUUCCUGACAACAGAGGAUUGAGCAUCA
B5: 21460886_21461006_6735_CDS_ENSMUSG00000042453_ENSMUST00000161356|mouse|control|control (ssRNA)
RNA: GGGAGUUCUACAGUCCGACGAUCAGGAUUUUUGGUGCUUAUUUUACAGGUUGGCCCAGAGUAGCCCGGGUCACAUAUACACUUGGUUCCAUUGAUGCAGCUCCCGUGCCCAUAGCACAUCUCUUCACACUGGGGACCAAUGUACAACAGAGGAUUGAGCAUCA
B6: chr10:121586544:121586545:+_ENSG00000198825_ENST00000369080|hu_mus|motif|central (ssRNA)
RNA: GGGAGUUCUACAGUCCGACGAUCCGACUGCCUAAUCGAGGUGCUGACACAAUAAUCCCACAGCUUGGGAGAAUGUAAUCGGUUGGCCCUACGCUCUCUAAAGAAUUGGCUAGCUGCUUGUCUUCCUCCGACUUAGAAUUUGUACAACAGAGGAUUGAGCAUCA
B7: chr2:153237265:153237266:-_ENSMUSG00000061411_ENSMUST00000109784|mus_mus|mus_mus_mus_hu_False|78_78 (ssRNA)
RNA: GGGAGUUCUACAGUCCGACGAUCAAAAAAAAAAAAAAAAAAGUGUCCUUGUGCCCAAAGUCUCAGAUGCUUGGAGUGUGGCUAGAAACAGCUCUUUUGGAUCCCACCUCUUUCAAAAACAAAAUGUACCAACUGGUGAGGCAGCAACAGAGGAUUGAGCAUCA
B8: chr2:153237265:153237266:-_ENSMUSG00000061411_ENSMUST00000109784|mus_mus|mus_mus_mus_hu_False|78_98 (ssRNA)
RNA: B7 RNA with A37G
B9: chr2:153237265:153237266:-_ENSMUSG00000061411_ENSMUST00000109784|mus_mus|FALSE|FALSE (ssRNA)
RNA: GGGAGUUCUACAGUCCGACGAUCAAAAAAAAGAAAAGAAAAGUGUCCUUGUGCCCAAAGUCUCAGAUGCUUGGAGUGCAGCUAGAAACAGCUCUUUUGGAUCCCACCUCUUUCAGAAAACAGUGUACCAACUGGUGAGGCAGGCAACAGAGGAUUGAGCAUCA
B10: chr2:153237265:153237266:-_ENSMUSG00000061411_ENSMUST00000109784|mus_mus|mus_mus_mus_hu_False|28_78 (ssRNA)
RNA: B7 RNA with A115G
B11: chr2:153237265:153237266:-_ENSMUSG00000061411_ENSMUST00000109784|mus_mus|mus_mus_mus_hu_False|78_108 (ssRNA)
RNA: B7 RNA with A32G
B12: chr2:153237265:153237266:-_ENSMUSG00000061411_ENSMUST00000109784|mus_mus|mus_mus_mus_hu_False|58_78 (ssRNA)
RNA: B7 RNA with U78C, G79A
B13: 112580157_112582736_3545_CDS_ENSG00000153107_ENST00000341068|human|control|control (ssRNA)
RNA: GGGAGUUCUACAGUCCGACGAUCCAAAUCUCUUAAAGUGAAUCCUACAUUAGUCAUCCAGACAACCAAUCUUUCAGCUAGACUAGAAACAGAUGUAGAAUGCCUGAAACUAAACCUGUUUUCCUCUUGUUCUACUUGCAACUUCAACAGAGGAUUGAGCAUCA
B14: 61074685_61077595_487_3pUTR_ENSG00000119541_ENST00000238497|human|control|control (ssRNA)
RNA: GGGAGUUCUACAGUCCGACGAUCUCUUUUUUUCAGGAUCAUCAGAUUCUCCUUCCCCAUCACUGUCAUUCCCCUUCUCAUCUGCUGGACUCGGCUGUCCUUCUUUCACUGGCUUCUGUGCUUUUUUCUCUUUAUUUUUCAGGUCAACAGAGGAUUGAGCAUCA
B15: chr7:149068622:149068623:-_ENSMUSG00000025139_ENSMUST00000001950|mus_hu|mus_mus_mus_hu_False|8_28 (ssRNA)
RNA: GGGAGUUCUACAGUCCGACGAUCGUGAGGCCUCUGAGUGUGGCUUGUGGUCUGUCCUGGGUUAGAGUUGUUAAUAUCACGGAACAUACCAUCUAGAACGUUCCAGUCUGCCUGACUACCUUCAUUCGCAAGAGGGCAGAAAUCCAACAGAGGAUUGAGCAUCA
B16: chr5:138634757:138634758:+_ENSMUSG00000036968_ENSMUST00000110934|mus_hu|FALSE|FALSE (ssRNA)
RNA: GGGAGUUCUACAGUCCGACGAUCGUAGACCAAGUAUCUAUCCCACCUAAAUUAUCAGCAACUCCAGGCCAUGACCCAGUGUCCCAUUCUCCUUCACGGUUUGCUGGUGUGUAGCCUCCUGGAUACAGGCAAUGUAUAUAGAUCCAACAGAGGAUUGAGCAUCA
B17: chr17:56552419:56552420:-_ENSMUSG00000013236_ENSMUST00000086828|mus_mus|mus_mus_mus_hu_False|8_88 (ssRNA)
RNA: GGGAGUUCUACAGUCCGACGAUCAAAAAAUACACUAUUUAAAAAAAAAAGAAAAAAACGGGAUACAGUUACACUGAGAGUUUUAAAAGAAAGCUGGAUUCUGGUCCCAGCCCAGUGUCCCCAGGCUGAGUGCGGAAGAGGAGCCAACAGAGGAUUGAGCAUCA
B18: chr17:56552419:56552420:-_ENSMUSG00000013236_ENSMUST00000086828|mus_mus|mus_mus_mus_hu_False|58_88 (ssRNA)
RNA: GGGAGUUCUACAGUCCGACGAUCAAAAAAUACACUAUUUAAAAAAAAAAGAAAAAAACGGGAUACAGUUACACUGACACUAUUAAAAGAAAGCUGGAUUCUGGUCCCAGCCCAGUGUCCCCAGGCUGCAGAGCGGGGAGGAGCCAACAGAGGAUUGAGCAUCA
B19: chr17:56552419:56552420:-_ENSMUSG00000013236_ENSMUST00000086828|mus_mus|mus_mus_mus_hu_False|88_88 (ssRNA)
RNA: B18 RNA with C77G, C79G, A81U
B20: chr17:56552419:56552420:-_ENSMUSG00000013236_ENSMUST00000086828|mus_mus|mus_mus_mus_hu_False|28_88 (ssRNA)
RNA: B18 RNA with C77G, C79G, A81U, C107U, A108U, C112A, G114A, U115A
B21: 30734625_30737523_1216_CDS_ENSG00000101337_ENST00000398022|human|control|control (ssRNA)
RNA: GGGAGUUCUACAGUCCGACGAUCCAGGGAGCUGAGGAUCAUGGGGUACUGGGGGGGCCUGAAGACGUCGCCGUGCACCAACUUCCACCCAGACUCCUCCAUGGUGUCUUCAAUGUCAUCCUCCUUGUUGUAGUUGGCAAUGUCCAACAGAGGAUUGAGCAUCA
B22: chr7:149068622:149068623:-_ENSMUSG00000025139_ENSMUST00000001950|mus_hu|mus_mus_mus_hu_False|68_68 (ssRNA)
RNA: GGGAGUUCUACAGUCCGACGAUCGUGAGGCCUCUGAGUGUGGCUUGUGGUCUGUCCUGGGUUAGAGCUGCUGGUAACACGGAACAUACCAUCUAGAACGUUCCAGUCCCGCCUGACACCUUCAUUCCCAAUGGAGAAGAAAUCCAACAGAGGAUUGAGCAUCA

Changes are numbered by the printed parent chain. Over roughly 24,000 sequences, “enrichment r” has its median near 0.99; the highest 2% begin near 3.7. This is one part of a sample in which the highest values are shown more often than they occur.

The test addresses T1, UNK ZnF1-3 (human, UniProt Q9C0B0 31-174).
T1 sequence: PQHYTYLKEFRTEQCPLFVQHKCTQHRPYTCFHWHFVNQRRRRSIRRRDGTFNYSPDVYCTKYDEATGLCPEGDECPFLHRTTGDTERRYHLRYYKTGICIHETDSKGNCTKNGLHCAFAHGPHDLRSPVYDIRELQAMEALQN
In words: nsRBNS (natural sequence RNA bind-n-seq); RBNS binding buffer (assumed for nsRBNS): 25 mM Tris pH 7.5, 150 mM KCl, 3 mM MgCl2, 0.01% Triton X-100, 500 ug/ml BSA, 20 U/ml SUPERase-In, 4 C; UNK is unkempt and MSI1 is Musashi-1; names of the RNAs are library labels; protein concentration not given here; high values mean tight binding.
Regarding B1, the binding signal came to 0.591 enrichment R.

B2 came in with a binding signal of 0.8 enrichment R. Consider B3, for which the binding signal was 0.409 enrichment R. As to B4, the binding signal is 0.465 enrichment R.

Molecule B5 registered a binding signal of 0.458 enrichment R.

B6 came in with a binding signal of 1.12 enrichment R. Molecule B7 showed a binding signal of 5.71 enrichment R. Molecule B8 yielded a binding signal of 4.81 enrichment R. In the case of B9, the binding signal was 1.55 enrichment R.

B10 displayed a binding signal of 4.56 enrichment R.

As to B11, the binding signal was found to be 3.65 enrichment R. Under B12 stands 6.45 enrichment R.

B13 came in with a binding signal of 0.842 enrichment R. Regarding B14, the binding signal was 0.231 enrichment R. B15 gave a binding signal of 0.726 enrichment R. For B16, the binding signal was 0.757 enrichment R. Next, B17: 6.77 enrichment R; B18: 12.3 enrichment R. Under B19 stands 7.69 enrichment R; under B20, 8.27 enrichment R; under B21, 0.573 enrichment R. Molecule B22 gave a binding signal of 0.824 enrichment R.
